Inconclusive results are not listed. Active and inactive are the calls of the source. Unless noted, calls come from the whole dose curve.
Legend:
[1] = Nuclear factor erythroid 2-related factor 2/antioxidant responsive element (Nrf2/ARE) small molecule agonists: qHTS cell viability counter screen in human keratinocytes (AID 1919968; active = well fitted curve in the direction sought with a large enough effect in the repeat runs; an effect the other way counts as inactive or inconclusive; note: nearly all actives have a fitted effect of over 55% in size)
Method in brief: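 After a 5 h attachment period, ARE-reporter keratinocytes were dosed with compounds in DMSO and then cultured 23 h at 37 C. Cell viability came from CellTiter-Fluor signal read after a further 1 h.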

[2] = Nuclear factor erythroid 2-related factor 2/antioxidant responsive element (Nrf2/ARE) small molecule agonists: luciferase reporter gene qHTS assay in human keratinocytes (AID 1919969); note: nearly all actives have a fitted effect of over 35% in size
[3] = biological target: Gonadotropin-releasing hormone receptor (Homo sapiens) (UniProt P30968); assay: Human gonadotropin-releasing hormone receptor (GnRHR) small molecule agonists, calcium flux assay in GnRHR-HEK293 cells (AID 1920063); note: nearly all actives have a fitted effect of over 35% in size
Method in brief: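 We seeded human GnRHR-expressing HEK293 cells for 18 hours, loaded them with calcium dye for an hour at 37 C, added test compounds, and recorded fluorescence intensity kinetically for three minutes.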

[4] = biological target: KiSS-1 receptor (Homo sapiens) (UniProt Q969F8); assay: Human kisspeptin (KISS1R) small molecule agonists, calcium flux assay in KISS1R-HEK293 cells (AID 1920064; active = well fitted curve in the direction sought with a large enough effect in the repeat runs; an effect the other way counts as inactive or inconclusive)
Method in brief: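 Kinetic calcium assay, 1 s sampling over 3 min at Ex/Em 480/540, in HEK293 cells engineered with human KISS1R; compounds delivered in DMSO after 1 h dye loading.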

[5] = G protein-coupled receptor (GPCR) small molecule agonists, calcium flux assay: HEK293 wild type cell line counter screen (AID 1920065)
Method in brief: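 Calcium-sensitive dye, loaded 1 h at 37 C into cells cultured 18 h, reports compound-evoked calcium release as fluorescence (Ex/Em 480/540), measured over 3 min. Agonist mode; 15-point titrations, triplicate.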

[6] = p53 small molecule agonists, cell-based qHTS assay with human liver microsomes (AID 1963577)
Method in brief: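 p53RE-bla reporter cells were pre-incubated 5 h at 37 C, then treated with compounds plus human liver microsomes (0.5 mg/mL final) and NADPH (0.5 mg/mL final) for 16 h at 37 C. Beta-lactamase activity was read by LiveBLAzer fluorescence after 2 h at room temperature.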

[7] = p53 small molecule agonists, cell-based qHTS assay with rat liver microsomes (AID 1963578)
Method in brief: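 p53RE-bla cells were exposed to compounds together with rat liver microsomes (0.5 mg/mL final) and NADPH (0.5 mg/mL final) for 16 h at 37 C, then read by LiveBLAzer beta-lactamase fluorescence after 2 h at room temperature.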

[8] = p53 small molecule agonists, cell-based qHTS assay with human liver microsomes: qHTS cell viability counter screen (AID 1963579); note: nearly all actives have a fitted effect of over 45% in size
Method in brief: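 p53RE-bla cells (4,000/well) were pre-incubated 5 h at 37 C, then given compounds in DMSO plus human liver microsomes (0.5 mg/mL final) and NADPH (0.5 mg/mL final) for 16 h at 37 C. Viability was read by CellTiter-Glo luminescence.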

[9] = p53 small molecule agonists, cell-based qHTS assay with rat liver microsomes: qHTS cell viability counter screen (AID 1963580); note: nearly all actives have a fitted effect of over 45% in size
Method in brief: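 Viability is assessed in parallel with the p53 reporter read: HCT-116 p53RE-bla cells receive compounds plus rat microsomes and NADPH (0.5 mg/mL final apiece), incubate 16 h at 37 C, and then CellTiter-Glo luminescence is recorded.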

[10] = p53 small molecule agonists, cell-based qHTS assay: qHTS cell viability counter screen (AID 1963581); note: nearly all actives have a fitted effect of over 45% in size
Method in brief: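 Following 5 h attachment, HCT-116 p53RE-bla cells took up compound for 16 h at 37 C; the reporter was read with B/G FRET substrate (2 h RT), and viability then via CellTiter-Glo ATP luminescence.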

[11] = p53 small molecule agonists, cell-based qHTS assay (AID 1963582; active = well fitted activation curve with a large enough effect in the signal ratio in the repeat runs, not every such curve was filed as active; the % refers to the signal ratio)
Method in brief: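 In this cell-based concentration-response screen, a p53 response element drives beta-lactamase; cells received DMSO-borne compounds after 5 h culture and were incubated a further 16 h before FRET substrate development.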

[12] = cAMP Responsive Elements (CRE) small molecule agonists, cell-based qHTS assay (AID 1963590)
Method in brief: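 A CRE-responsive beta-lactamase reporter in HEK 293T cells was used. Treatment ran 3 h at 37 C; detection used LiveBLAzer B/G FRET substrate for 2 h at room temperature.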

[13] = cAMP Responsive Elements (CRE) small molecule antagonists, cell-based qHTS assay (AID 1963591; active = well fitted inhibition curve with a large enough effect in the signal ratio in the repeat runs, not every such curve was filed as active; the % refers to the signal ratio)
Method in brief: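 HEK293T cells carrying a CRE-driven beta-lactamase reporter receive compound and NKH477 (0.25 uM final) for 3 h. Fluorescence from LiveBLAzer B/G FRET substrate is read after 2 h at room temperature.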

[14] = biological target: Beta-2 adrenergic receptor (Homo sapiens) (UniProt P07550); assay: Adrenergic beta2 receptor (ADRB2) small molecule antagonists, cell-based qHTS assay (AID 1963592); note: series mostly up to about 92 µM; nearly all actives have a fitted effect of over 50% in size
Method in brief: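 Cells (CHO, stable ADRB2 overexpression) incubated 18-20hr at 37C; compounds added from DMSO; agonist mix (1nM isoproterenol, 100uM IBMX, 25uM Ro-20-1724) added; 0.5hr RT; d2-cAMP and anti-cAMP-cryptate added; 1hr RT; 665/615 nm read.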

[15] = biological target: D(2) dopamine receptor (Homo sapiens) (UniProt P14416); assay: Dopamine D2 receptor (DRD2) small molecule agonists, cell-based qHTS assay (AID 1963594); note: nearly all actives have a fitted effect of over 35% in size
Method in brief: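 HEK293 cells stably expressing human DRD2, pre-treated with PDE inhibitor Ro20-1724 (0.1 mM final) and compound 10 min at room temperature, then stimulated with NKH477 (200nM […]) for 30 min. cAMP read by HTRF (665/620 nm).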

[16] = biological target: D(2) dopamine receptor (Homo sapiens) (UniProt P14416); assay: Dopamine D2 receptor (DRD2) small molecule antagonists, cell-based qHTS assay (AID 1963595; active = well fitted inhibition curve with a large enough effect in the signal ratio in the repeat runs, with a control signal flat; the % refers to the signal ratio)
Method in brief: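 Cells were plated and grown for 24 h at 37 °C. Ro20-1724 (0.1 mM final) went in first, then compound for 10 min. NKH477 (200 nM) with quinpirole (12 nM) followed for 30 min at RT, then HTRF detection reagents for 1 h.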

[17] = biological target: Muscarinic acetylcholine receptor M1 (Homo sapiens) (UniProt P11229); assay: Cholinergic receptor muscarinic 1 (CHRM1) small molecule agonists, cell-based qHTS assay (AID 1963589); note: nearly all actives have a fitted effect of over 35% in size
Method in brief: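 Measures agonist-induced intracellular calcium rise. Stable human CHRM1 CHO line, 1 h dye load at 37 C, compounds from DMSO, kinetic fluorescence read.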

Measured: Potency

Sequence of Muscarinic acetylcholine receptor M1 (Homo sapiens) (P11229 whole entry, looked up): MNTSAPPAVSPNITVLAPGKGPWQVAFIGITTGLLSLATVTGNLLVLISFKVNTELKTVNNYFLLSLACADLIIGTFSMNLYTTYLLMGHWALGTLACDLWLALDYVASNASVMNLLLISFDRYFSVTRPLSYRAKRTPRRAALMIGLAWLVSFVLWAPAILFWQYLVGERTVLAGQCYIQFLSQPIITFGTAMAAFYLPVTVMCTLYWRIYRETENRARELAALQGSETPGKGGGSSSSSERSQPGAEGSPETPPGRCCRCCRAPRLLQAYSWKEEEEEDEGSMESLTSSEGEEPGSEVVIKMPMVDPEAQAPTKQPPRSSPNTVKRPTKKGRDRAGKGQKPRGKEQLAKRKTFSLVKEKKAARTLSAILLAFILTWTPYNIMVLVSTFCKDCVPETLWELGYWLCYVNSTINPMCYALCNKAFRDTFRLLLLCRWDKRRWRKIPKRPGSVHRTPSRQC
Sequence of KiSS-1 receptor (Homo sapiens) (Q969F8 whole entry, looked up): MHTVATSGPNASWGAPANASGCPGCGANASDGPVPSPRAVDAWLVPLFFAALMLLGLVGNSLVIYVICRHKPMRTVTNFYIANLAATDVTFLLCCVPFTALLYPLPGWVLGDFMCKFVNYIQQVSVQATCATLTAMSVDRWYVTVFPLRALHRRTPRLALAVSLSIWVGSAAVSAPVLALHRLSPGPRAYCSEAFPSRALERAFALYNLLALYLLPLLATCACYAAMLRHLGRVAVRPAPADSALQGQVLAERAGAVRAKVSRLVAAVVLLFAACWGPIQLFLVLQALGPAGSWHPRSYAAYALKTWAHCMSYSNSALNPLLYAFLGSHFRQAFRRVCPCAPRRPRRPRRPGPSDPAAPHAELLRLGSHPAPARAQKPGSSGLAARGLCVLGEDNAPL
Sequence of D(2) dopamine receptor (Homo sapiens) (P14416 whole entry, looked up): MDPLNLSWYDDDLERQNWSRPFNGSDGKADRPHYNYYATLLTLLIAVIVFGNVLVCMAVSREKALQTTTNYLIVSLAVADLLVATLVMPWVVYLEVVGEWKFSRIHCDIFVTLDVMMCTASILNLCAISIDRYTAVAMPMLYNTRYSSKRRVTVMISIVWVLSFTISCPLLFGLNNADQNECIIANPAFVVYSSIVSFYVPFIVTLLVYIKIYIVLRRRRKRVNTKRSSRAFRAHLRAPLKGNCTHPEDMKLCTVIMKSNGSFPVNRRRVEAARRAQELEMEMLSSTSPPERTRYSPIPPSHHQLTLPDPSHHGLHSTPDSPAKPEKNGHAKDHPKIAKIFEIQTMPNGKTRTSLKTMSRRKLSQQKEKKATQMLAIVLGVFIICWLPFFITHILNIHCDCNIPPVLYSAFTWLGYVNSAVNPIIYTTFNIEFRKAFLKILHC
Sequence of Beta-2 adrenergic receptor (Homo sapiens) (P07550 whole entry, looked up): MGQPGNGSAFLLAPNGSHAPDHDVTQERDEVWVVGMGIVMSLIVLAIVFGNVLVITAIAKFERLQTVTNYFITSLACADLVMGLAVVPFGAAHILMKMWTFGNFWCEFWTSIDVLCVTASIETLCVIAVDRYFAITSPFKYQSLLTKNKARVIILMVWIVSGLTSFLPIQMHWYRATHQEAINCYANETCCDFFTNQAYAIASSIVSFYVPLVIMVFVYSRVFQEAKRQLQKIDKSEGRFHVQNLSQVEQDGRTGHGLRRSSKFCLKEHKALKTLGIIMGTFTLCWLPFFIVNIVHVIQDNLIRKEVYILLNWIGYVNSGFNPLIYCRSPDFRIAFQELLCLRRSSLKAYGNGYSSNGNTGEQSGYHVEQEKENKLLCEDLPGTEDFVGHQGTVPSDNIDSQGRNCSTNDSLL
Sequence of Gonadotropin-releasing hormone receptor (Homo sapiens) (P30968 whole entry, looked up): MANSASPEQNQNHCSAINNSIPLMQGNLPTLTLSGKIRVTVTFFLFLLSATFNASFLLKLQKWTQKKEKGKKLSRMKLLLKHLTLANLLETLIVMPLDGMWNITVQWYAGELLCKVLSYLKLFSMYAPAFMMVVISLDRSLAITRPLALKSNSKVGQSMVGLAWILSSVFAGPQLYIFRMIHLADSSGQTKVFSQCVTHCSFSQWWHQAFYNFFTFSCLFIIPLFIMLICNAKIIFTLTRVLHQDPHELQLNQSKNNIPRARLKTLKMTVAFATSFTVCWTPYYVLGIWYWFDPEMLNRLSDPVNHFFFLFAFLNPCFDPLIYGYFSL

Cc1cccc(Nc2ccncc2S(=O)(=O)NC(=O)NC(C)C)c1
not listed: [17]
inactive: all other assays above

COc1ccccc1OCC(O)COC(N)=O (stereo not given)
not listed: [17]
inactive: all other assays above

Oc1cccc(O)c1O
not listed: [17]
inactive: all other assays above

C[C@H]1O[C@H](O[C@H]2[C@H](O)[C@@H](O)[C@@H](O[C@H]3[C@H](O)[C@@H](O)[C@H](O)O[C@@H]3CO)O[C@@H]2CO)[C@H](O)[C@@H](O)[C@@H]1N[C@H]1C=C(CO)[C@@H](O)[C@H](O)[C@H]1O
not listed: [17]
inactive: all other assays above

Nc1nc(N)nc(-c2cc(Cl)ccc2Cl)n1
not listed: [15] | [17]
inactive: all other assays above

CN(C)CCN1CCOCC1
not listed: [12] | [16]
inactive: all other assays above

c1ccc([C@H]2CN3CCSC3=N2)cc1
not listed: [17]
inactive: all other assays above

CCN1CC(CCN2CCOCC2)C(c2ccccc2)(c2ccccc2)C1=O (stereo not given)
not listed: [17]
inactive: all other assays above

Cc1cc(C(C)(C)C)cc(C)c1CC1=NCCN1
not listed: [16]
inactive: all other assays above

Cc1nccn1CC1CCc2c(c3ccccc3n2C)C1=O (stereo not given)
not listed: [16] | [17]
inactive: all other assays above

CC(=O)CCCCn1c(=O)c2c(ncn2C)n(C)c1=O
not listed: [14] | [17]
inactive: all other assays above

CC(C)(C(=O)c1cccnc1)c1cccnc1
not listed: [17]
inactive: all other assays above

NC(=O)NC(=O)Cc1ccccc1
not listed: [17]
inactive: all other assays above

CC1=CC(=O)CC(C)(C)C1=O
not listed: [16]
inactive: all other assays above

— PubChem BioAssay (Tox21)
